ChEMBL document CHEMBL1961873, “Compounds: GSK PKIS; Assays: Nanosyn kinase panel” (2012)

Assays:
[1] = molecular target: Sphingosine kinase 1 (Homo sapiens) (UniProt Q9NYA1); details: at 1 µM;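 note: mean SPHK1 inhibition value reported from the GSK PKIS kinase panel screen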
[2] = molecular target: T1, Sphingosine kinase 2 (Homo sapiens) (UniProt Q9NRA0); details: at 0.1 µM
T1 sequence (whole entry): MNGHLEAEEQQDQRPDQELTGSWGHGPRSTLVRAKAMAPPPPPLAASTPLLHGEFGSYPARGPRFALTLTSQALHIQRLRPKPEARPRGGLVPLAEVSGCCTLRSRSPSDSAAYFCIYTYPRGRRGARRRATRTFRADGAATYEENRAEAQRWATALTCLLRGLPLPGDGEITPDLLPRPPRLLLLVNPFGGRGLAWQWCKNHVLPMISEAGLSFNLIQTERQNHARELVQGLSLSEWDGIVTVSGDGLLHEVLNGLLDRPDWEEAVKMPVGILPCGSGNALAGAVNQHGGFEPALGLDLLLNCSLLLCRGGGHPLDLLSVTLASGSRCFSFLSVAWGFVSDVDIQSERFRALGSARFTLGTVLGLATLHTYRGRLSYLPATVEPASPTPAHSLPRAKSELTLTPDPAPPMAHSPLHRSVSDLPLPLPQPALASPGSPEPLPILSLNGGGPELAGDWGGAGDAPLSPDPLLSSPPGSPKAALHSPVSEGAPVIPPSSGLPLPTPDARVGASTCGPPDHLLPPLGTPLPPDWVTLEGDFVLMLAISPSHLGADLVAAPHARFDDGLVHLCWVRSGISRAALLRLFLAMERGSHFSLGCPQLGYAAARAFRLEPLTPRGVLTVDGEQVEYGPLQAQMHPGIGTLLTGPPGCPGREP

[3] = molecular target: T1, Sphingosine kinase 2 (Homo sapiens); details: at 1 µM
[4] = molecular target: Casein kinase II subunit alpha (Homo sapiens) (UniProt P68400); details: at 0.1 µM
[5] = molecular target: Casein kinase II subunit alpha (Homo sapiens) (UniProt P68400); details: at 1 µM
[6] = molecular target: T2, Inhibitor of nuclear factor kappa-B kinase subunit alpha (Homo sapiens) (UniProt O15111); details: at 0.1 µM
T2 sequence (whole entry): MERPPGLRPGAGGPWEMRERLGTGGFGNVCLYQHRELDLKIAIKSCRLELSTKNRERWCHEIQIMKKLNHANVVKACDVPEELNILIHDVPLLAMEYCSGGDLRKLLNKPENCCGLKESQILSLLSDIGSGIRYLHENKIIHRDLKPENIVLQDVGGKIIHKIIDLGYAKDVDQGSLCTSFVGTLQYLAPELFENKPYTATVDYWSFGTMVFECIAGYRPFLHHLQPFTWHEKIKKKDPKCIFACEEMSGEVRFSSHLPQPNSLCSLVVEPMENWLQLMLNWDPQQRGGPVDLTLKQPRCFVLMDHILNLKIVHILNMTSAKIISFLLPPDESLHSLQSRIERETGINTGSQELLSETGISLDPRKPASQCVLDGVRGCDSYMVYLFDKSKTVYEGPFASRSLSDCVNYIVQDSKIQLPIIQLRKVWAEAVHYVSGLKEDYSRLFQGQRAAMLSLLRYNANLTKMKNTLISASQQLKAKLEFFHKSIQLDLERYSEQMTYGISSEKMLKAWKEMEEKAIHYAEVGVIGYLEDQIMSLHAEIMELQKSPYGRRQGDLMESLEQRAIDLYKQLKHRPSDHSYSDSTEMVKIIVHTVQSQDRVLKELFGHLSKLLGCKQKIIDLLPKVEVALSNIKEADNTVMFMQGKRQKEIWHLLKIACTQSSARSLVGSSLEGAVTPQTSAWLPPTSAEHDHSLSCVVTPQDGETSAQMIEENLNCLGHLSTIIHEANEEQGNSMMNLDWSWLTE

[7] = molecular target: T2, Inhibitor of nuclear factor kappa-B kinase subunit alpha (Homo sapiens); details: at 1 µM
[8] = molecular target: T3, Inhibitor of nuclear factor kappa-B kinase subunit beta (Homo sapiens) (UniProt O14920); details: at 0.1 µM
T3 sequence (whole entry): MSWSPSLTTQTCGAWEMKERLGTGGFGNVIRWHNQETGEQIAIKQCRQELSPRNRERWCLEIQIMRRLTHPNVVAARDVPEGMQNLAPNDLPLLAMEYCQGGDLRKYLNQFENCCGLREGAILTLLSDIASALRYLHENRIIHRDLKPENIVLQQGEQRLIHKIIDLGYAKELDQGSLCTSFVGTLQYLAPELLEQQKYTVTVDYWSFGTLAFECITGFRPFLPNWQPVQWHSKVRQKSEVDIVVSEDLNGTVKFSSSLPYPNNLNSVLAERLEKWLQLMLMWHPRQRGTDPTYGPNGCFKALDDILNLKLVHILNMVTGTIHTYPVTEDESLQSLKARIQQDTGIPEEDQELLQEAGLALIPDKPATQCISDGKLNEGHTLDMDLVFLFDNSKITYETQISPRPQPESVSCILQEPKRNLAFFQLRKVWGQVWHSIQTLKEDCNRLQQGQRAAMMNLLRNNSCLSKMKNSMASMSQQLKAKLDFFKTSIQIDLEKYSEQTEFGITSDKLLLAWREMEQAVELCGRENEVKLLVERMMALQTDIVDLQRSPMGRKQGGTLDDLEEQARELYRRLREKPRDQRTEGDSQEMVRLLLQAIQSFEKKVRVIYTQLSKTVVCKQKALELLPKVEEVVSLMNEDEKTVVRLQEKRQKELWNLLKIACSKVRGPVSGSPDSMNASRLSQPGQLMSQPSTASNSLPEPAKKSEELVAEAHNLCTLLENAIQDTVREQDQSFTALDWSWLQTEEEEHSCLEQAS

[9] = molecular target: T3, Inhibitor of nuclear factor kappa-B kinase subunit beta (Homo sapiens); details: at 1 µM
[10] = molecular target: T4, Inhibitor of nuclear factor kappa-B kinase subunit epsilon (Homo sapiens) (UniProt Q14164); details: at 0.1 µM
T4 sequence (whole entry): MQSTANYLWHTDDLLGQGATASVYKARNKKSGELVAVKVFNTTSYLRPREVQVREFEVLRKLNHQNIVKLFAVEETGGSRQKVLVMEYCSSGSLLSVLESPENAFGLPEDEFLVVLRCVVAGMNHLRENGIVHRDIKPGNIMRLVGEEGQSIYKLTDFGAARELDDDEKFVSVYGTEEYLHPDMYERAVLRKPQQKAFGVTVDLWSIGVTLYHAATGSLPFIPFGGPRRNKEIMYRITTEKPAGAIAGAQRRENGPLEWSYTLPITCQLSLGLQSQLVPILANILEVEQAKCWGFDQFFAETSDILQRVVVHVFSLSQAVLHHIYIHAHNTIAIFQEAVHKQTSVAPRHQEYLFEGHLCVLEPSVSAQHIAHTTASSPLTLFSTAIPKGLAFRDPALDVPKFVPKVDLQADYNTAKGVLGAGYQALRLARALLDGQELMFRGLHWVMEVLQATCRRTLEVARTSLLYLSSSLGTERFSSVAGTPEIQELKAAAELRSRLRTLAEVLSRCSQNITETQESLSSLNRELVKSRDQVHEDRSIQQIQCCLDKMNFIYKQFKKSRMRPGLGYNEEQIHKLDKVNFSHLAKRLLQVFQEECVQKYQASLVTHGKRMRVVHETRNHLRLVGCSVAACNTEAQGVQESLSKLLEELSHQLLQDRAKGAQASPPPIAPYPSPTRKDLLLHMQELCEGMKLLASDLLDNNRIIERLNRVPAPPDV

[11] = molecular target: T4, Inhibitor of nuclear factor kappa-B kinase subunit epsilon (Homo sapiens); details: at 1 µM
[12] = molecular target: T5, Serine/threonine-protein kinase Nek1 (Homo sapiens) (UniProt Q96PY6); details: at 0.1 µM
T5 sequence (whole entry): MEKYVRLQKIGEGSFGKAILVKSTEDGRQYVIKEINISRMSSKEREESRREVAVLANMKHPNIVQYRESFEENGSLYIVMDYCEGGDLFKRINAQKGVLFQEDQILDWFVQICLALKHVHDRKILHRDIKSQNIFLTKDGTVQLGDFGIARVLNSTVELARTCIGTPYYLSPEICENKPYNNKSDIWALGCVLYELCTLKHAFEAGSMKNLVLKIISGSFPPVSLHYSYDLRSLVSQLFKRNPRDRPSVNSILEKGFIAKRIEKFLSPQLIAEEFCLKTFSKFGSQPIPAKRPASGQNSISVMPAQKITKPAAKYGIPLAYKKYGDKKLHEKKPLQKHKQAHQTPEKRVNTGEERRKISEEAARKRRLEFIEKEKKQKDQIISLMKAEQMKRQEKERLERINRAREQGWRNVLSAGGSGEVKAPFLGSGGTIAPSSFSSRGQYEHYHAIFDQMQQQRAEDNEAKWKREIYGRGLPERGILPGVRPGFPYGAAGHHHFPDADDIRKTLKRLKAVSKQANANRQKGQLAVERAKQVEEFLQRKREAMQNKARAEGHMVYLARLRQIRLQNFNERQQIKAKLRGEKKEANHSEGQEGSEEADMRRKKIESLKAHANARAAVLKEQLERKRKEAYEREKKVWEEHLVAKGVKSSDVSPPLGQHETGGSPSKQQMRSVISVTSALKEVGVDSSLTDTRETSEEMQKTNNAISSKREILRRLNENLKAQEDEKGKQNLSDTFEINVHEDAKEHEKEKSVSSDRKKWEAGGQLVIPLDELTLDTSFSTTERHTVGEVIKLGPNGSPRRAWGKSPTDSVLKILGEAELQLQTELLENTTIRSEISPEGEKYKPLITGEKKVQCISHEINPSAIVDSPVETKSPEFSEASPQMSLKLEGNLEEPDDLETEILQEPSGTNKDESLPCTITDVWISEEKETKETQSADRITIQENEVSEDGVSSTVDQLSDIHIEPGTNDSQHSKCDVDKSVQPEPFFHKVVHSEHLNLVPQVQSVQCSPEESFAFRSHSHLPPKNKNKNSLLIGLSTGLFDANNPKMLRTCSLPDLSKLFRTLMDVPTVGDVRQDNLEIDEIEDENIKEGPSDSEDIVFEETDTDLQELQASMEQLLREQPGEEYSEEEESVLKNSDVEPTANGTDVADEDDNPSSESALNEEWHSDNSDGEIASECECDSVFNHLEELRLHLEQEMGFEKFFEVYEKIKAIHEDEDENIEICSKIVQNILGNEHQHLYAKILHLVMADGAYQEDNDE

[13] = molecular target: T5, Serine/threonine-protein kinase Nek1 (Homo sapiens); details: at 1 µM
[14] = molecular target: T6, Serine/threonine-protein kinase Nek2 (Homo sapiens) (UniProt P51955); details: at 0.1 µM
T6 sequence (whole entry): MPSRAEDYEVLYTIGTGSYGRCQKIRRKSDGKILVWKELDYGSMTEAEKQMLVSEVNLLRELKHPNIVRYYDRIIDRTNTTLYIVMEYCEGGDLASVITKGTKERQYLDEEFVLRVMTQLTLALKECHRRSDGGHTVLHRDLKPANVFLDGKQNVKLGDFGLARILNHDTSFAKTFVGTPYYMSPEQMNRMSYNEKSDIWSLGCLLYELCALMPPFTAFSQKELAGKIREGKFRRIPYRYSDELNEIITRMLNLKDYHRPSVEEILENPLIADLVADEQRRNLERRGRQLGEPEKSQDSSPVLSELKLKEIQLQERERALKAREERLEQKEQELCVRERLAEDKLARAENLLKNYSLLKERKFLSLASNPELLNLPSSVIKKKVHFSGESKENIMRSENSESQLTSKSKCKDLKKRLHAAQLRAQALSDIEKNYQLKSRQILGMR

[15] = molecular target: T6, Serine/threonine-protein kinase Nek2 (Homo sapiens); details: at 1 µM
[16] = molecular target: Serine/threonine-protein kinase Nek6 (Homo sapiens) (UniProt Q9HC98); details: at 0.1 µM
[17] = molecular target: Serine/threonine-protein kinase Nek6 (Homo sapiens) (UniProt Q9HC98); details: at 1 µM
[18] = molecular target: Serine/threonine-protein kinase Nek7 (Homo sapiens) (UniProt Q8TDX7); details: at 0.1 µM
[19] = molecular target: Serine/threonine-protein kinase Nek7 (Homo sapiens) (UniProt Q8TDX7); details: at 1 µM
[20] = molecular target: T7, Serine/threonine-protein kinase Nek9 (Homo sapiens) (UniProt Q8TD19); details: at 0.1 µM;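 note: reported value is the mean percent inhibition of NEK9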
T7 sequence (whole entry): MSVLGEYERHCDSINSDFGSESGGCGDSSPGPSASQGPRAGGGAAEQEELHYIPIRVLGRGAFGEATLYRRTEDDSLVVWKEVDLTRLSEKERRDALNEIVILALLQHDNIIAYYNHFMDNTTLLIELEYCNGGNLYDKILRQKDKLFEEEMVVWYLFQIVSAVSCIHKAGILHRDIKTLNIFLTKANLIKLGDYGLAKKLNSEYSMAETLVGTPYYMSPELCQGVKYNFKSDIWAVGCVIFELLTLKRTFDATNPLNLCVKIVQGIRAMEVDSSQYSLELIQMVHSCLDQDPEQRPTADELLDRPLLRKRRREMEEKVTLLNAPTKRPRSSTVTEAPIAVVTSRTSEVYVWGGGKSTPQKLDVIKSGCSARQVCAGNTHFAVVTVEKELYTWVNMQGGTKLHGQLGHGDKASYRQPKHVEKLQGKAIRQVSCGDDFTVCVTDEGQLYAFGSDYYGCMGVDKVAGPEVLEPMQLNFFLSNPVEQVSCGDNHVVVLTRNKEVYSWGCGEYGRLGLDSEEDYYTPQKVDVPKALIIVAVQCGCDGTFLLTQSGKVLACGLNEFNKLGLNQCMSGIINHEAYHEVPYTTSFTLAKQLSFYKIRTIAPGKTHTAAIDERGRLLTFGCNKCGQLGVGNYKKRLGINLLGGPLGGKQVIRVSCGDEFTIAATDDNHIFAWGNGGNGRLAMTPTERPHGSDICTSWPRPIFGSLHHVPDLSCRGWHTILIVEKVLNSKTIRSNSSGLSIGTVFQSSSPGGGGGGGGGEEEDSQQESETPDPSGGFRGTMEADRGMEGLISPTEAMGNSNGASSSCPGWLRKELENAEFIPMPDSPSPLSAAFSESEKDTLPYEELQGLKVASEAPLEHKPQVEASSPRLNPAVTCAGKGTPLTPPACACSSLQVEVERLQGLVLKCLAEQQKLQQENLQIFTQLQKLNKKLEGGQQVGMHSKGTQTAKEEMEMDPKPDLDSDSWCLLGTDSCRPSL

Sequence of Casein kinase II subunit alpha (Homo sapiens) (P68400 whole entry, looked up): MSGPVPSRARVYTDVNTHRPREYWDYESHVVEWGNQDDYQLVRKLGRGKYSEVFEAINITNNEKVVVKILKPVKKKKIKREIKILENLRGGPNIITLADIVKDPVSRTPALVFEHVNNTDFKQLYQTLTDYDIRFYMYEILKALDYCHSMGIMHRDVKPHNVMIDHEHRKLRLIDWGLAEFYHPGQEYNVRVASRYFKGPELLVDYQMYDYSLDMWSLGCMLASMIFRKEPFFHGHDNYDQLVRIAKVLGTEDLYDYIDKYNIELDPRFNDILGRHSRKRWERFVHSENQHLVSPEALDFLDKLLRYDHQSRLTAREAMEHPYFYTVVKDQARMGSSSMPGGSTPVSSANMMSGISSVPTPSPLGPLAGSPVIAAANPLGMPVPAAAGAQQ
Sequence of Serine/threonine-protein kinase Nek7 (Homo sapiens) (Q8TDX7 whole entry, looked up): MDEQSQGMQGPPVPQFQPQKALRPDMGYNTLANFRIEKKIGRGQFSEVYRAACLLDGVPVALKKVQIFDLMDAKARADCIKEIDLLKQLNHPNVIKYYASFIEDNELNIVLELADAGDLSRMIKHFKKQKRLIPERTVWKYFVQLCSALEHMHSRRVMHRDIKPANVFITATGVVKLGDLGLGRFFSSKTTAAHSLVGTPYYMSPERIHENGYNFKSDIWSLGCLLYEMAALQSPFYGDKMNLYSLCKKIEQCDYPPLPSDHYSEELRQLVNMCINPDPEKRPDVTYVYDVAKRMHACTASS
Sequence of Serine/threonine-protein kinase Nek6 (Homo sapiens) (Q9HC98 whole entry): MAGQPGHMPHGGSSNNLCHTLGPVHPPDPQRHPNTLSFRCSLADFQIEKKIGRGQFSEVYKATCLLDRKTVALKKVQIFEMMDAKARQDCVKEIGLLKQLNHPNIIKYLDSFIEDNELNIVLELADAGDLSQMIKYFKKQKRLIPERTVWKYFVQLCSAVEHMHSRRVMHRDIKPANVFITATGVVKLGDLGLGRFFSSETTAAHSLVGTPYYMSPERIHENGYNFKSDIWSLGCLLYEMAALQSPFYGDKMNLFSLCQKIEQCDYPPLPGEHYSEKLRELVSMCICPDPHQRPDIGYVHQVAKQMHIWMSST
Sequence of Sphingosine kinase 1 (Homo sapiens) (Q9NYA1 whole entry): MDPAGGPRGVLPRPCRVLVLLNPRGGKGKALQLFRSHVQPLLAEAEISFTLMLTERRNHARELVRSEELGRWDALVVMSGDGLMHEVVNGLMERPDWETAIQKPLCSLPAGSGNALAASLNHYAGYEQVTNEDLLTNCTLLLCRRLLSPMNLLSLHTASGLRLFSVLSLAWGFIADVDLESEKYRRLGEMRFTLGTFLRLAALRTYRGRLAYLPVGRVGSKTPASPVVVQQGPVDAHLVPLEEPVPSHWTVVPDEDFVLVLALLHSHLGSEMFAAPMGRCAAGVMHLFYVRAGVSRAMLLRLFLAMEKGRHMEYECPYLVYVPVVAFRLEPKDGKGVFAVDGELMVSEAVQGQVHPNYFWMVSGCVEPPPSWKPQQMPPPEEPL

NS(=O)(=O)c1ccc(Nc2cc(-c3ccc(O)c(F)c3)n[nH]2)cc1
inhibition [1]: -3.17% | inhibition [2]: 0% | inhibition [3]: 0.11% | inhibition [4]: 5.31% | inhibition [5]: 29.6% | inhibition [6]: -1.61% | inhibition [7]: 3.48% | inhibition [8]: -0.76% | inhibition [9]: 0.06% | inhibition [10]: -4.53% | inhibition [11]: -0.51% | inhibition [12]: -0.93% | inhibition [13]: -1.21% | inhibition [14]: -3.94% | inhibition [15]: -3.05% | inhibition [16]: -4.94% | inhibition [17]: -2.21% | inhibition [18]: -0.59% | inhibition [19]: -3.23% | inhibition [20]: 5.12%
